What was measured:
Assay in all cases: DAPPL (digital affinity profiling via proximity ligation, sequencing); 10 mM Tris-HCl pH 7.5, 50 mM NaCl, 1 mM DTT, 4% glycerol, room temperature, 30 min; GST-TFs on glutathione beads, 16-mer random dsDNA library, 0.1% formaldehyde crosslink after washing; high values mean tight binding
FEV = molecular target: T1, FEV (Homo sapiens, UniProt Q99581 1-238); conditions: protein: recombinant; tags: N-terminal GST; dsDNA, one strand shown
T1 sequence: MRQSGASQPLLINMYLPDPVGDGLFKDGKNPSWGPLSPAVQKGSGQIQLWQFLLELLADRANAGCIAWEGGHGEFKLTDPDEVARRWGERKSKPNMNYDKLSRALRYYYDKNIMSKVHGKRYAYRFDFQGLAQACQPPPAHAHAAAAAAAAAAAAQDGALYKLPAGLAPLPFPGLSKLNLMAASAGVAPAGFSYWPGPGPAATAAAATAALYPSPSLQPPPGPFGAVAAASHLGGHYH
How it was run: (§1)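 Each value of binding signal is a hexamer's read frequency for a factor divided by the same hexamer's frequency in the tag-only sample. Barcoded, bead-captured GST fusions of human transcription factors made in yeast were pooled with that sample and incubated with 200 nmole of a random double-stranded 16-mer DNA library in Tris/NaCl/DTT/glycerol buffer at room temperature for 30 min. Washing, 0.1% formaldehyde crosslinking, proximity ligation, PCR and Illumina NextSeq500 sequencing followed.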

ETV5 = ETV5 (Homo sapiens, UniProt P41161 1-510); conditions: protein: recombinant; tags: N-terminal GST; dsDNA, one strand shown
How it was run: as §1

HSF1 = HSF1 (Homo sapiens, UniProt Q00613 1-529); conditions: protein: recombinant; tags: N-terminal GST; chain copies: 3; dsDNA, one strand shown
How it was run: as §1

SPIC = molecular target: T2, SPIC (Homo sapiens, UniProt Q8N5J4 1-248); conditions: protein: recombinant; tags: N-terminal GST; dsDNA, one strand shown
T2 sequence: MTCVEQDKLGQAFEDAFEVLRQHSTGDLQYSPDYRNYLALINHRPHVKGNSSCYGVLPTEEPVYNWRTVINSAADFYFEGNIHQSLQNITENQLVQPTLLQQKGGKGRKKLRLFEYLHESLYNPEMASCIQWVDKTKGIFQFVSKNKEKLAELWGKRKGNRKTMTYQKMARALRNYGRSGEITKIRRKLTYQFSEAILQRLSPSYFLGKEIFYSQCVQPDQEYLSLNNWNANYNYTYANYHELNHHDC
How it was run: as §1

ELF4 = ELF4 (Homo sapiens, UniProt Q99607 1-663); conditions: protein: recombinant; tags: N-terminal GST; dsDNA, one strand shown
How it was run: as §1

ELK4 = molecular target: T3, ELK4 (Homo sapiens, UniProt P28324-2 1-405); conditions: protein: recombinant; tags: N-terminal GST; dsDNA, one strand shown
T3 sequence: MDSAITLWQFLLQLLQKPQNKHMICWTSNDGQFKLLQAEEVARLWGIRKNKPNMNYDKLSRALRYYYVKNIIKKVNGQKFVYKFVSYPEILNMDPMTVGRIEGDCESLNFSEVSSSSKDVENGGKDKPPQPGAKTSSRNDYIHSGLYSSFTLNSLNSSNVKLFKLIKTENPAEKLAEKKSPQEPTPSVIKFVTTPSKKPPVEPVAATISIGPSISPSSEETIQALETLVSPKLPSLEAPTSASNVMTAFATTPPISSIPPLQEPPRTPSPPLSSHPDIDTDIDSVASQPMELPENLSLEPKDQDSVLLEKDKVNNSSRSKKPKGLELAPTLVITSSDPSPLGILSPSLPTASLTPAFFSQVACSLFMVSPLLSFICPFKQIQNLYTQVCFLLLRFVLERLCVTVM
How it was run: as §1

ETV2 = molecular target: T4, ETV2 (Homo sapiens, UniProt O00321 1-342); conditions: protein: recombinant; tags: N-terminal GST; dsDNA, one strand shown
T4 sequence: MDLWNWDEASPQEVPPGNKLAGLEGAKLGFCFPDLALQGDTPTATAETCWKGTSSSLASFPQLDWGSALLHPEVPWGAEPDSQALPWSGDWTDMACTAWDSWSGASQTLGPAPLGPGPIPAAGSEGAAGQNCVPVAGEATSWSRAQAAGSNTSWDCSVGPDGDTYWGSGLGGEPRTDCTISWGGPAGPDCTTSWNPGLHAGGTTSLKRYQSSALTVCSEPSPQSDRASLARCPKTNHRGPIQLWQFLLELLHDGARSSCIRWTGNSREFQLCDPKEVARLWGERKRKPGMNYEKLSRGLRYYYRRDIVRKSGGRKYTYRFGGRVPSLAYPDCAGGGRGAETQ
How it was run: as §1

ELF3 = molecular target: T5, ELF3 (Homo sapiens, UniProt P78545 1-371); conditions: protein: recombinant; tags: N-terminal GST; dsDNA, one strand shown
T5 sequence: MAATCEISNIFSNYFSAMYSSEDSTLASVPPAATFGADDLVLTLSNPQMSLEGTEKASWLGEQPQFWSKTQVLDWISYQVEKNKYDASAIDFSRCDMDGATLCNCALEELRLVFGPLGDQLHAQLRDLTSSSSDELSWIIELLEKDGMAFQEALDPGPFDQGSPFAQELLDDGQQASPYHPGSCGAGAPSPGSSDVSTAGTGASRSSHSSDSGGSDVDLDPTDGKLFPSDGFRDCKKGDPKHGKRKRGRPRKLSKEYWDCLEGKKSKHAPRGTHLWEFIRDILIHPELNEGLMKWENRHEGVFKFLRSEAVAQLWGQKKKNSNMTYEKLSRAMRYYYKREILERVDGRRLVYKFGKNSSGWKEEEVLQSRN
How it was run: as §1

CRX = CRX (Homo sapiens, UniProt O43186 1-299); conditions: protein: recombinant; tags: N-terminal GST; dsDNA, one strand shown
How it was run: as §1

ETV1 = ETV1 (Homo sapiens, UniProt P50549 1-477); conditions: protein: recombinant; tags: N-terminal GST; dsDNA, one strand shown
How it was run: as §1

ERF = molecular target: T6, ERF (Homo sapiens, UniProt P50548 1-548); conditions: protein: recombinant; tags: N-terminal GST; dsDNA, one strand shown
T6 sequence: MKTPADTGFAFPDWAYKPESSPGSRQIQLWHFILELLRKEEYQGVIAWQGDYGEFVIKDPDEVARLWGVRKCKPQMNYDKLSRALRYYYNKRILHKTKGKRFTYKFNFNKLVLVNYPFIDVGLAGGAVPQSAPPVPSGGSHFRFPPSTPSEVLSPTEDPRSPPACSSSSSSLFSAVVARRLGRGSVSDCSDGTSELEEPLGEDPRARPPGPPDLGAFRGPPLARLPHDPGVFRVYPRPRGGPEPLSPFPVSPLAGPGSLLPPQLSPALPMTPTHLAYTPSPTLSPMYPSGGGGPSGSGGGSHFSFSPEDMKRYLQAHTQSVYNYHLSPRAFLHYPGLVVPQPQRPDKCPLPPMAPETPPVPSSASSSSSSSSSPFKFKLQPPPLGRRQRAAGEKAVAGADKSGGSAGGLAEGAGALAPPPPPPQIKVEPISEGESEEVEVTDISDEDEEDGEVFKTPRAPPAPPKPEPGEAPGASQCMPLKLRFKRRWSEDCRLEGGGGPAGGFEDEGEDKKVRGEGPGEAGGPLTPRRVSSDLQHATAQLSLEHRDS
How it was run: as §1

ETV3L = molecular target: T7, ETV3L (Homo sapiens, UniProt Q6ZN32 1-361); conditions: protein: recombinant; tags: N-terminal GST; dsDNA, one strand shown
T7 sequence: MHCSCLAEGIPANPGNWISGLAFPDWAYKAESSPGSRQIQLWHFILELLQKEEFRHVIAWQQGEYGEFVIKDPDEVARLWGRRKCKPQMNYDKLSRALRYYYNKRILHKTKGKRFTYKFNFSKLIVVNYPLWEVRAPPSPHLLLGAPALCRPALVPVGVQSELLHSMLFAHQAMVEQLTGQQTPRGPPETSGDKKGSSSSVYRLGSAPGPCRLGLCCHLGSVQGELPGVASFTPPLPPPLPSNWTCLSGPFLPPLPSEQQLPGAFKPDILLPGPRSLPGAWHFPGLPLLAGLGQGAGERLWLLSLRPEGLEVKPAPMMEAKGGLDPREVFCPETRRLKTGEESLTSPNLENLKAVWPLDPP
How it was run: as §1

ETS2 = molecular target: T8, ETS2 (Homo sapiens, UniProt P15036 1-469); conditions: protein: recombinant; tags: N-terminal GST; dsDNA, one strand shown
T8 sequence: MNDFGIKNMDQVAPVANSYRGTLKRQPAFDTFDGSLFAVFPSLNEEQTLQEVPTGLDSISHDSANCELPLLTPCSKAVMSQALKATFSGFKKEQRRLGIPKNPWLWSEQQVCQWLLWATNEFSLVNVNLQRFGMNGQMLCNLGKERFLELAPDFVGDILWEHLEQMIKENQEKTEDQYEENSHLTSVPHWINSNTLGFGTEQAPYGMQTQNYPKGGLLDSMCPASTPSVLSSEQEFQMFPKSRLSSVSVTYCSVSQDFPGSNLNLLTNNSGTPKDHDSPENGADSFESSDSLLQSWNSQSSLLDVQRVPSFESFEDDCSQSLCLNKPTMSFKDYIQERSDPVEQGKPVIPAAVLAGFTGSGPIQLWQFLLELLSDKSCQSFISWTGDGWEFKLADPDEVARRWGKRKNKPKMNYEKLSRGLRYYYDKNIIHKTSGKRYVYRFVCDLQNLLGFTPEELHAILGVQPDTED
How it was run: as §1

SPDEF = molecular target: T9, SPDEF (Homo sapiens, UniProt O95238 1-335); conditions: protein: recombinant; tags: N-terminal GST; dsDNA, one strand shown
T9 sequence: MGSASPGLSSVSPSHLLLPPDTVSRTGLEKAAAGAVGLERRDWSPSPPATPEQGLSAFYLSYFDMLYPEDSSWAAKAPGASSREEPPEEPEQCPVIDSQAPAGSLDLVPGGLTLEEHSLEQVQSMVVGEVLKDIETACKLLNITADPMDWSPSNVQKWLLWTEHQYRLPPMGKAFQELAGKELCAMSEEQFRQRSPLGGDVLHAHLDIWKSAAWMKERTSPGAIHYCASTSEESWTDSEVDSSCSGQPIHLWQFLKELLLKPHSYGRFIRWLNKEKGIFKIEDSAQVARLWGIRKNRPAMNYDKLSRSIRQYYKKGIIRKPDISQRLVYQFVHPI
How it was run: as §1

ETV7 = molecular target: T10, ETV7 (Homo sapiens, UniProt Q9Y603 1-341); conditions: protein: recombinant; tags: N-terminal GST; dsDNA, one strand shown
T10 sequence: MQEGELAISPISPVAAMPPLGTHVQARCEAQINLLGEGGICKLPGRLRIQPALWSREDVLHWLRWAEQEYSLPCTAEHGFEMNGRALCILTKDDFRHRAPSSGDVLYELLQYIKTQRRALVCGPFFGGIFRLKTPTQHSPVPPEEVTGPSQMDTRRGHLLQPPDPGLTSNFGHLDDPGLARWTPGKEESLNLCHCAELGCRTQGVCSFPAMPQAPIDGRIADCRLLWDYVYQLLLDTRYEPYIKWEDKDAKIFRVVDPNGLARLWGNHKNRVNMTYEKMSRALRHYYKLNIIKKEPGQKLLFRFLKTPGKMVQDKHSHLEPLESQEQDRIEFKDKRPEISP
How it was run: as §1

ELF5 = molecular target: T11, ELF5 (Homo sapiens, UniProt Q9UKW6-2 1-255); conditions: protein: recombinant; tags: N-terminal GST; dsDNA, one strand shown
T11 sequence: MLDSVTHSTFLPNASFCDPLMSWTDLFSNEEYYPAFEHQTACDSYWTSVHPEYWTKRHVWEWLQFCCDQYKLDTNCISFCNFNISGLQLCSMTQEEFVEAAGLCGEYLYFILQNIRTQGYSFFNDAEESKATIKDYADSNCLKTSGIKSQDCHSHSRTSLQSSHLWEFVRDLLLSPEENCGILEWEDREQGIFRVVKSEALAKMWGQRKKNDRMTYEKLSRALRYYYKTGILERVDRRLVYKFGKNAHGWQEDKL
How it was run: as §1

ETV3 = molecular target: T12, ETV3 (Homo sapiens, UniProt P41162-2 1-143); conditions: protein: recombinant; tags: N-terminal GST; dsDNA, one strand shown
T12 sequence: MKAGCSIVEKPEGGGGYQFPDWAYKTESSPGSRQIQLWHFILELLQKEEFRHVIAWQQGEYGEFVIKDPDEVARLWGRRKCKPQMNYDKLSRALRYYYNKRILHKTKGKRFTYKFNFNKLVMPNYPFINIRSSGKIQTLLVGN
How it was run: as §1

ETV6 = ETV6 (Homo sapiens, UniProt P41212 1-452); conditions: protein: recombinant; tags: N-terminal GST; dsDNA, one strand shown
How it was run: as §1

Sequence of ELF4 (Q99607 whole entry): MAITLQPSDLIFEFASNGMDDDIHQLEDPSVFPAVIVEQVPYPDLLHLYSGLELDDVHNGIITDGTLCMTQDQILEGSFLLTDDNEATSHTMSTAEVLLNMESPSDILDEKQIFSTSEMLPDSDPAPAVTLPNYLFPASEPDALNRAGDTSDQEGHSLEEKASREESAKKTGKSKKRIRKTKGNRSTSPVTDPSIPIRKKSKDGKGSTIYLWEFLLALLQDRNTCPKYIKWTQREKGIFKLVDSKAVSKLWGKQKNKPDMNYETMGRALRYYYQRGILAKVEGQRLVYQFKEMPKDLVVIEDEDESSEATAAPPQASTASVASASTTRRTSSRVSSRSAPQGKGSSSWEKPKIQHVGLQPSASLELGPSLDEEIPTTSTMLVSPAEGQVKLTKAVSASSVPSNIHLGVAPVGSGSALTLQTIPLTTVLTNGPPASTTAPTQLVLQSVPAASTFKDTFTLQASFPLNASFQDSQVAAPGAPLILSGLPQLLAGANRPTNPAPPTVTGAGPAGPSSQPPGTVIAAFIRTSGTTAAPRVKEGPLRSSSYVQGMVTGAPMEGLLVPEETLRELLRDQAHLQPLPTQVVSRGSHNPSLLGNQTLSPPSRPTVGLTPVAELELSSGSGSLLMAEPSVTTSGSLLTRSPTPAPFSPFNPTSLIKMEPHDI
Sequence of HSF1 (Q00613 whole entry): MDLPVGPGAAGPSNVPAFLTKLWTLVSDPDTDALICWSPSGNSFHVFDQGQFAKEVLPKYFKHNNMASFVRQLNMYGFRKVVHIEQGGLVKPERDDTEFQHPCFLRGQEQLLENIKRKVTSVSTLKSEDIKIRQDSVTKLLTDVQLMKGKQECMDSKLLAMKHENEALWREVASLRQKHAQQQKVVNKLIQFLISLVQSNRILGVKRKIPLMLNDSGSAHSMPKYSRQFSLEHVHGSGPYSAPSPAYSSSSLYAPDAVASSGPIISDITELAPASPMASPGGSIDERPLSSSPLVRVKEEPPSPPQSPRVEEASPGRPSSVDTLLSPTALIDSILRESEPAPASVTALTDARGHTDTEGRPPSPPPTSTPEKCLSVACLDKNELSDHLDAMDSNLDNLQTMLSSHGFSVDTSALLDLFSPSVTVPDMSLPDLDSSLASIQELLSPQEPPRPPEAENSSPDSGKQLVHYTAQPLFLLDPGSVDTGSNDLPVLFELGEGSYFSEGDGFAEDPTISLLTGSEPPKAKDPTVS
Sequence of ETV6 (P41212 whole entry): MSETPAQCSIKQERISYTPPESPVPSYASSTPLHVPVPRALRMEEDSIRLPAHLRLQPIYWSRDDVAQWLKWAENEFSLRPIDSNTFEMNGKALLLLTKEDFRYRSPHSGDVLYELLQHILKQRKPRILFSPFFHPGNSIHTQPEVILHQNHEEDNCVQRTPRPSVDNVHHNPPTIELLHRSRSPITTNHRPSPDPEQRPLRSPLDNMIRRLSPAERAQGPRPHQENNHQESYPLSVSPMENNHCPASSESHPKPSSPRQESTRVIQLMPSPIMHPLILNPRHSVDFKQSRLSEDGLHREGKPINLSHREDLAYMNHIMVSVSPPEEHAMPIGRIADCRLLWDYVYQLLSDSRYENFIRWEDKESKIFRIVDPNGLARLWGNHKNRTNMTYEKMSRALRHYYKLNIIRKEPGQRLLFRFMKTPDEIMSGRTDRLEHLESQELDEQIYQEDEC
Sequence of ETV5 (P41161 whole entry): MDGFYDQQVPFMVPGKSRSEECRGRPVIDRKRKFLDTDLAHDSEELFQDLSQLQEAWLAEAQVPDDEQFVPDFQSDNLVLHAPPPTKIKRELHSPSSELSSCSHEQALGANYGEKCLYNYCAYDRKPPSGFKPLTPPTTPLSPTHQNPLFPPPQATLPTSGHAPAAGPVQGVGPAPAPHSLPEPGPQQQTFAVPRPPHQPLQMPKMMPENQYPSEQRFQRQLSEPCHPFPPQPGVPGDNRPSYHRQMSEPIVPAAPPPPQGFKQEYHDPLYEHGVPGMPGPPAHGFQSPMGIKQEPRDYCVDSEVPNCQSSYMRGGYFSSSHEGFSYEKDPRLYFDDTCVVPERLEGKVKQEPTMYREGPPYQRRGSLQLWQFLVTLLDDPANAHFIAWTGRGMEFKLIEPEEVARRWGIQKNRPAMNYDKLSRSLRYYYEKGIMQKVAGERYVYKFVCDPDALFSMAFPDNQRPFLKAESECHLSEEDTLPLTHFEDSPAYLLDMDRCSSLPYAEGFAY
Sequence of ETV1 (P50549 whole entry): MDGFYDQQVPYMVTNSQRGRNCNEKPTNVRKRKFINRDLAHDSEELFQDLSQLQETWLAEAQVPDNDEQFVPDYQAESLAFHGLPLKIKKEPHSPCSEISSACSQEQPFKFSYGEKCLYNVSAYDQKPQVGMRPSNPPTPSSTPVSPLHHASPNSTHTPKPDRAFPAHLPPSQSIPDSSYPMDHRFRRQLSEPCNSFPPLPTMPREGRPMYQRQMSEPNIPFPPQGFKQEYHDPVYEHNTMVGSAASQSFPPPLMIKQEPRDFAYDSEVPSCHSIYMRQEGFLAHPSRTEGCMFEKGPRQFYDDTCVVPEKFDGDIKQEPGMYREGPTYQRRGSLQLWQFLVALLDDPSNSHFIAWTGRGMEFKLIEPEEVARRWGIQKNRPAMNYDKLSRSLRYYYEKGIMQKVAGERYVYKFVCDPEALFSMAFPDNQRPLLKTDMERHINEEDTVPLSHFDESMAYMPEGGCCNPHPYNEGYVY
Sequence of CRX (O43186 whole entry): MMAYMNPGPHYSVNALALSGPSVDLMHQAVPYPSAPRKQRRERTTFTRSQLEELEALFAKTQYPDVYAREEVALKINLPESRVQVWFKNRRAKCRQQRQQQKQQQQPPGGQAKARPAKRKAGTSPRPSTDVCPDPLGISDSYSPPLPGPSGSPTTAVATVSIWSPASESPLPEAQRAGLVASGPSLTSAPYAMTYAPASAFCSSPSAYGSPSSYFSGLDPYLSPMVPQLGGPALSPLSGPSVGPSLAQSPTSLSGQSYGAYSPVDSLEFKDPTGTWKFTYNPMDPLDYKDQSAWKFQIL

Sequence: TGGTAA
- binding signal (FEV): 1.15 fold enrichment (6-mer frequency, TF over GST control)
- binding signal (ETV5): 1.23 fold enrichment (6-mer frequency, TF over GST control)
- binding signal (HSF1): 1.45 fold enrichment (6-mer frequency, TF over GST control)
- binding signal (SPIC): 1.09 fold enrichment (6-mer frequency, TF over GST control)
- binding signal (ELF4): 1.23 fold enrichment (6-mer frequency, TF over GST control)
- binding signal (ELK4): 1.39 fold enrichment (6-mer frequency, TF over GST control)
- binding signal (ETV2): 1.3 fold enrichment (6-mer frequency, TF over GST control)
- binding signal (ELF3): 1.15 fold enrichment (6-mer frequency, TF over GST control)
- binding signal (CRX): 1.51 fold enrichment (6-mer frequency, TF over GST control)
- binding signal (ETV1): 1.27 fold enrichment (6-mer frequency, TF over GST control)
- binding signal (ERF): 1.27 fold enrichment (6-mer frequency, TF over GST control)
- binding signal (ETV3L): 1.25 fold enrichment (6-mer frequency, TF over GST control)
- binding signal (ETS2): 1.32 fold enrichment (6-mer frequency, TF over GST control)
- binding signal (SPDEF): 1.19 fold enrichment (6-mer frequency, TF over GST control)
- binding signal (ETV7): 1.4 fold enrichment (6-mer frequency, TF over GST control)
- binding signal (ELF5): 1.23 fold enrichment (6-mer frequency, TF over GST control)
- binding signal (ETV3): 1.15 fold enrichment (6-mer frequency, TF over GST control)
- binding signal (ETV6): 1.25 fold enrichment (6-mer frequency, TF over GST control)
